# Reference: publication PMC5540273 (PLoS ONE, 2017)
# Legend:
# [1] = system: CSNK2A1
# [2] = system: DAPK1
# [3] = system: DAPK3
# [4] = system: DDR2
# [5] = system: T1, DLK
# T1 construct: gene MAP3K12
# [6] = system: EPHB6
# [7] = system: T2, DMPK2
# T2 construct: gene CDC42BPG
# [8] = system: DMPK
# [9] = system: T3, DRAK1
# T3 construct: gene STK17A
# [10] = system: EIF2AK1
# [11] = system: ERBB2
# [12] = system: ERBB4
# [13] = system: ERBB3
# [14] = system: T4, ERK8
# T4 construct: gene MAPK15
# [15] = system: FGFR3
# [16] = system: FLT1
# 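Note: kd values determined as follow-up on hits from a single-replicate KINOMEscan panel screen.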
compound,measurement,setting,value
Cc1cccc(-c2nc(Nc3ccc4[nH]ncc4c3)c3ccccc3n2)n1 [GW857175],Kd,[1],100 nM
Cc1ccccc1-n1cnc2c(N)ncnc21 [SKF-97510],Kd,[2],> 10000 nM
Cc1cc(N2Cc3ccccc3C2)nc(Nc2ccc(S(=O)(=O)N3CCOCC3)cc2)n1.Cl [GSK1669917],Kd,[3],> 10000 nM
Cc1ccc(NC(=O)Nc2cc(C(C)(C)C)nn2-c2ccccc2)cc1 [GSK1014915],Kd,[4],410 nM
CC(=O)Nc1nc2cnc(Nc3cc(NC(=O)c4cccc(CCC#N)c4)ccc3C)nc2s1,Kd,[4],> 10000 nM
COc1ccc(CNC(=O)NC2CCN(c3ccnc(Nc4cc(OC)c(OC)c(OC)c4)n3)C2)cc1 (centres unmarked) [GSK1379748],Kd,[5],5100 nM
same,Kd,[6],180 nM
Cc1cc(-c2ccc3c(c2)CC[C@@H](N[C@@H](C)c2ccccc2)C3)cnc1N.Cl [GW412617],Kd,[5],280 nM
COc1ccc2nc(-c3cccc(C)n3)nc(Nc3ccncc3)c2c1 [GSK204919],Kd,[7],510 nM
Cc1cccc(-c2nc(C)cc(Nc3ccncc3)n2)n1 [GSK257997],Kd,[7],560 nM
Nc1nc(-c2nccs2)c(-c2ccnc3ccccc23)s1 [GW693542],Kd,[8],> 10000 nM
C[C@@H]1CCCCN1c1cc(-c2ccc3c(N)n[nH]c3c2)nc(N)n1 [GSK2258759],Kd,[9],88 nM
Cn1cncc1-c1ccc2ncnc(Nc3ccc(OCc4ccccc4)cc3)c2c1 [GW320571],Kd,[10],> 10000 nM
same,Kd,[11],41 nM
Nc1ncnc2[nH]c(-c3ccccc3)nc12 [AH5015],Kd,[10],> 10000 nM
COc1cc(Nc2nccc(N3CCC(NC(=O)Nc4cc(C)ccc4C)C3)n2)cc(OC)c1OC (centres unmarked) [GSK1379762],Kd,[6],1100 nM
Cl.O=C(Nc1cccc(-c2nn3ncccc3c2-c2ccnc(Nc3cccnc3)n2)c1)c1c(F)cccc1F [GSK312879],Kd,[11],29 nM
same,Kd,[12],64 nM
Cl.NC(=O)c1cccc(Nc2nccc(Nc3ccc(Oc4cccc(Cl)c4)c(Cl)c3)n2)c1 [GW659008],Kd,[13],260 nM
O=C(Nc1n[nH]c2nc(-c3nccs3)c(Br)cc12)C1CC1 [SB-742251],Kd,[14],870 nM
NC(=O)c1nnc2ccccc2c1N,Kd,[15],> 10000 nM
Cn1ccc2ncnc(Oc3ccc(NC(=O)Nc4ccccc4)cc3)c21,Kd,[16],350 nM
O=C(Nc1ccccc1)Nc1cccc(Oc2ccc3nccn3n2)c1,Kd,[16],91 nM
